# Reference: PubChem BioAssay (NCATS)
# Results filed as inconclusive are left out. Values without a mark were called inactive. Activity calls are given as the source filed them. Calls come from the whole dose curve; as a rule, active = well fitted inhibition curve with a large enough effect; inconclusive = small, poorly fitted or top-dose-only effect; inactive = flat fitted curve, though single readings scatter. *1 amine or outer side, *2 acyl side, *3 side chain or, on linkers, in order; H or OH if unused. Where a SMILES comes first, the peptide text is derived from it. Bridges are numbered along the chain shown (N, C = ends). [ ]: non-standard residue; d: D form. The star is where a group is joined. ξ: configuration not given here. X10 = NC1=NCCC(C(N[*:1])C(=O)[*:2])N1; ΔAla(3-NHCONH2) = NC(=O)NC=C(N)C(=O)O; ξβ3hOrn = NCCCC(N)CC(=O)*; Dap = NC[CH](N)C(=O)O
# Test system: CRL-7250
# Experiment: Cytotoxic Profiling of Annotated Libraries Using Quantitative High-Throughput Screening (AID 1296008); note: nearly all actives have a fitted effect of over 60% in size
# Conditions: Five cell lines viability, CellTiter-Glo ATP luminescence, 48-72 h; max response: hits give low values
# Outline: (§1)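 Cells exposed to compounds for 48 or 72 hr at 37 degrees Celsius. Viability read as ATP-coupled luminescence with CellTiter-Glo after 10 min at room temperature.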
# % is set by controls: 0 for no effect and ±100 for the full control effect; potency is the fitted concentration of half-maximal effect.
Compound,max response [%],Potency,outcome
Nc1ccc(C(=O)OCC(O)CO)cc1 (stereo unspecified),-0.994,,
NCCCC(N)CC(=O)NCC1NC(=O)C(CO)NC(=O)C(N)CNC(=O)C(C2CCN=C(N)N2)NC(=O)C(=CNC(N)=O)NC1=O (stereo not drawn) (H-[Dap]S[Dap](ξβ3hOrn)[ΔAla(3-NHCONH2)][X10]; lactam 1-C; configuration not given here),-12.1,,
COc1cc(C(=O)OC(COCCC(C)C)CN2CCOCC2)cc(OC)c1OC (stereo unspecified),-2.39,,
CC(CC(C#N)(c1ccccc1)C(C)C)N(C)C (stereo unspecified),-3.29,,
Oc1ccccc1,-1.94,,
CCN(CC)CC(=O)Nc1c(C)cccc1C(=O)OC,1.74,,
CC[C@@]1(O)C(=O)OCc2c1cc1n(c2=O)Cc2c-1nc1ccccc1c2/C=N/OC(C)(C)C,,1.19 µM (active),
C[C@H]1C[C@H](O)c2ccsc2S1(=O)=O,-0.46,,
CC(=O)c1cc2ccccc2s1,-0.976,,
CO[C@@H]1[C@@H](O[C@@H]2O[C@H](C)[C@@H](O[C@H]3C[C@@](C)(O)[C@@H](O)[C@H](C)O3)[C@H](N(C)C)[C@H]2O)[C@@H](CC=O)C[C@@H](C)[C@@H](O[C@@H]2CC[C@H](N(C)C)[C@@H](C)O2)/C=C/C=C/C[C@@H](C)OC(=O)C[C@H]1OC(C)=O,,,inactive
NS(=O)(=O)c1ccc(N2CCCCS2(=O)=O)cc1,-11.1,,
COc1cc(/C=C/C(N)=O)cc(OC)c1OC,,,inactive
CCOC(=O)C(=O)c1csc(NC=O)n1,-5.63,,
O=C(Oc1ccccc1)c1ccccc1O,,,inactive
O=C1CCCc2c(O)cccc21,-3.71,,
CC(=O)N[C@@H](CO)C(=O)N[C@@H](CC(=O)O)C(=O)N[C@@H](CCCCN)C(=O)N1CCC[C@H]1C(=O)O (Ac-SDKP-OH),3.47,,
CCOC(=O)OCC/C(SC(=O)OCC)=C(\C)N(C=O)Cc1cnc(C)nc1N,-3.12,,
O=C(O)c1ccccc1Nc1cc(Cl)ccc1C(=O)O,2.83,,
CCC(=O)O[C@]1(C(=O)COC)[C@@H](C)C[C@H]2[C@@H]3CCC4=CC(=O)C=C[C@]4(C)C3(F)[C@@H](O)C[C@@]21C (stereo partly specified),,,inactive

Compound,max response [%],Potency,outcome
Cc1onc(-c2ccccc2)c1C(=O)Cl,-2.71,,
COc1ccccc1N1CCN(CC(O)COc2cc(OC)c(OC)c(OC)c2)CC1 (stereo unspecified),,,inactive
NCC[C@H](O)C(=O)N[C@@H]1C[C@H](N)[C@@H](O[C@H]2O[C@H](CN)[C@@H](O)[C@H](O)[C@@H]2O)[C@H](O)[C@@H]1O[C@H]1O[C@H](CO)[C@@H](O)[C@H](N)[C@@H]1O,-2.25,,
CNC(=O)c1c(I)c(NC(C)=O)c(I)c(C(=O)O)c1I,-1.99,,
Cc1oc(-c2ccccc2)nc1CCC(=O)c1ccc(CC2SC(=O)NC2=O)cc1 (stereo unspecified),-17.6,,
NS(=O)(=O)c1cc(C(=O)NN2C[C@H]3[C@H]4CCC(C4)[C@H]3C2)ccc1Cl,,,inactive
CC(=O)Nc1ccc(S(=O)(=O)Nc2cc(C)on2)cc1,-2.31,,
Cc1coc2ccccc2c1=O,-0.524,,
O=C(C1CCCCC1)N1CC(=O)N2CCCc3ccccc3C2C1 (stereo unspecified),,,inactive
CC(C)C(=O)Nc1cccc(C2CN3CCSC3=N2)c1 (stereo unspecified),-9.12,,
CCOC(=O)C(O)c1ccccc1 (stereo unspecified),,,inactive
Nc1cc(C(F)(F)F)ccc1S,-0.153,,
CC(=O)O[C@@H]1CC2C3CCc4cc(OC(=O)c5ccccc5)ccc4C3CCC2(C)[C@H]1OC(C)=O (stereo partly specified),-8.96,,
CCC1=C[C@@H]2CN(C1)Cc1c([nH]c3ccccc13)[C@@](C(=O)OC)(c1cc3c(cc1OC)N(C)[C@H]1[C@@](O)(C(=O)OC)[C@H](OC(C)=O)[C@]4(CC)C=CCN5CC[C@]31[C@@H]54)C2,,0.0422 µM (active),
O=C1Cc2cc(Cl)ccc2N1,-11.6,,
COC(=O)c1ccc(NC(C)=O)cc1OC,-0.178,,
COC(=O)CCCCC(CCSS/C(CCO)=C(\C)N(C=O)Cc1cnc(C)nc1N)SC(C)=O (stereo unspecified),,,inactive
O=C(CS(=O)Cc1ccco1)NC/C=C\COc1cc(CN2CCCCC2)ccn1 (stereo unspecified),-3.38,,
Nc1c(I)cc(I)c(C(=O)N(CCC(=O)O)c2ccccc2)c1I,1.19,,

# Test system: HEK293
# Experiment: as above
# Conditions: Five cell lines viability, CellTiter-Glo ATP luminescence, 48-72 h; max response: hits give low values
# Outline: as §1
Compound,max response [%],outcome,Potency
Nc1ccc(C(=O)OCC(O)CO)cc1 (stereo unspecified),-11.2,,
NCCCC(N)CC(=O)NCC1NC(=O)C(CO)NC(=O)C(N)CNC(=O)C(C2CCN=C(N)N2)NC(=O)C(=CNC(N)=O)NC1=O (stereo not drawn) (H-[Dap]S[Dap](ξβ3hOrn)[ΔAla(3-NHCONH2)][X10]; lactam 1-C; configuration not given here),-7.39,,
COc1cc(C(=O)OC(COCCC(C)C)CN2CCOCC2)cc(OC)c1OC (stereo unspecified),,inactive,
CC(CC(C#N)(c1ccccc1)C(C)C)N(C)C (stereo unspecified),,inactive,
Oc1ccccc1,-1.05,,
CCN(CC)CC(=O)Nc1c(C)cccc1C(=O)OC,2.01,,
CC[C@@]1(O)C(=O)OCc2c1cc1n(c2=O)Cc2c-1nc1ccccc1c2/C=N/OC(C)(C)C,,,21.1 nM (active)
C[C@H]1C[C@H](O)c2ccsc2S1(=O)=O,3.47,,
CC(=O)c1cc2ccccc2s1,-8.14,,
CO[C@@H]1[C@@H](O[C@@H]2O[C@H](C)[C@@H](O[C@H]3C[C@@](C)(O)[C@@H](O)[C@H](C)O3)[C@H](N(C)C)[C@H]2O)[C@@H](CC=O)C[C@@H](C)[C@@H](O[C@@H]2CC[C@H](N(C)C)[C@@H](C)O2)/C=C/C=C/C[C@@H](C)OC(=O)C[C@H]1OC(C)=O,,,8410 nM (active)
NS(=O)(=O)c1ccc(N2CCCCS2(=O)=O)cc1,,inactive,
COc1cc(/C=C/C(N)=O)cc(OC)c1OC,,inactive,
CCOC(=O)C(=O)c1csc(NC=O)n1,3.1,,
O=C(Oc1ccccc1)c1ccccc1O,,inactive,
O=C1CCCc2c(O)cccc21,-4.98,,
CC(=O)N[C@@H](CO)C(=O)N[C@@H](CC(=O)O)C(=O)N[C@@H](CCCCN)C(=O)N1CCC[C@H]1C(=O)O (Ac-SDKP-OH),0.0413,,
CCOC(=O)OCC/C(SC(=O)OCC)=C(\C)N(C=O)Cc1cnc(C)nc1N,-0.945,,
O=C(O)c1ccccc1Nc1cc(Cl)ccc1C(=O)O,-2.68,,
CCC(=O)O[C@]1(C(=O)COC)[C@@H](C)C[C@H]2[C@@H]3CCC4=CC(=O)C=C[C@]4(C)C3(F)[C@@H](O)C[C@@]21C (stereo partly specified),-13.2,,

Compound,max response [%],outcome,Potency
Cc1onc(-c2ccccc2)c1C(=O)Cl,0.397,,
COc1ccccc1N1CCN(CC(O)COc2cc(OC)c(OC)c(OC)c2)CC1 (stereo unspecified),2.4,,
NCC[C@H](O)C(=O)N[C@@H]1C[C@H](N)[C@@H](O[C@H]2O[C@H](CN)[C@@H](O)[C@H](O)[C@@H]2O)[C@H](O)[C@@H]1O[C@H]1O[C@H](CO)[C@@H](O)[C@H](N)[C@@H]1O,-4.69,,
CNC(=O)c1c(I)c(NC(C)=O)c(I)c(C(=O)O)c1I,-7.17,,
Cc1oc(-c2ccccc2)nc1CCC(=O)c1ccc(CC2SC(=O)NC2=O)cc1 (stereo unspecified),,inactive,
NS(=O)(=O)c1cc(C(=O)NN2C[C@H]3[C@H]4CCC(C4)[C@H]3C2)ccc1Cl,4.38,,
CC(=O)Nc1ccc(S(=O)(=O)Nc2cc(C)on2)cc1,4.22,,
Cc1coc2ccccc2c1=O,3.92,,
O=C(C1CCCCC1)N1CC(=O)N2CCCc3ccccc3C2C1 (stereo unspecified),,inactive,
CC(C)C(=O)Nc1cccc(C2CN3CCSC3=N2)c1 (stereo unspecified),-1.66,,
CCOC(=O)C(O)c1ccccc1 (stereo unspecified),,inactive,
Nc1cc(C(F)(F)F)ccc1S,-4.91,,
CC(=O)O[C@@H]1CC2C3CCc4cc(OC(=O)c5ccccc5)ccc4C3CCC2(C)[C@H]1OC(C)=O (stereo partly specified),,inactive,
CCC1=C[C@@H]2CN(C1)Cc1c([nH]c3ccccc13)[C@@](C(=O)OC)(c1cc3c(cc1OC)N(C)[C@H]1[C@@](O)(C(=O)OC)[C@H](OC(C)=O)[C@]4(CC)C=CCN5CC[C@]31[C@@H]54)C2,,,8.4 nM (active)
O=C1Cc2cc(Cl)ccc2N1,-3.82,,
COC(=O)c1ccc(NC(C)=O)cc1OC,-0.683,,
COC(=O)CCCCC(CCSS/C(CCO)=C(\C)N(C=O)Cc1cnc(C)nc1N)SC(C)=O (stereo unspecified),,inactive,
O=C(CS(=O)Cc1ccco1)NC/C=C\COc1cc(CN2CCCCC2)ccn1 (stereo unspecified),0.0112,,
Nc1c(I)cc(I)c(C(=O)N(CCC(=O)O)c2ccccc2)c1I,-0.316,,
